# Reference: PubChem BioAssay
# Calls of active or inactive are those of the source. Cut-off read from the data, not from the text of the source, unless noted: active = nuclear beta-catenin stimulation mostly above about 4.2% (no sharp cut-off); inactive = mostly below about 10%.
# Assays:
# [1] = stimulators of nuclear beta-catenin in C2C12, primary screen, imaging, WNT3A-conditioned medium, mouse C2C12, NPC library (AID 1117326); conditions: stronger effect = higher value; note: reference of the scale not given here
# [2] = stimulators of insulin release from INS-1E, primary screen, cell-based, 5 mM glucose, NPC library (AID 1117329;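 active = compound raises insulin release from rat beta cells at 5 mM glucose, no numeric limit stated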; note: reference of the scale not given here); conditions: rat INS-1E insulin secretion, at 10 µM, stronger effect = higher value
# [3] = growth inhibition of GSK3B-pretreated HCT116 cells – cell-based, CellTiter-Glo, 0.2 to 20 µM (AID 1117336;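 active = compounds lowering colon cancer cell viability after pretreatment blocking the GSK3B kinase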); conditions: HCT116 viability after GSK3B inhibitor, at 20 µM, stronger effect = higher value
# [4] = inhibition of endothelial tube formation, primary screen, imaging, VEGF stimulated, CD31 staining, tube area, NPC library (AID 1117340;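 active = compound that reduces growth-factor-driven endothelial tube area in a mixed cell culture, no cutoff stated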); conditions: VEGF-stimulated ADSC/ECFC co-culture, at 10 µM, stronger effect = higher value
# [5] = glucagon-like peptide 1 release enhancers, primary assay, NCI-H716 cell line, NPC library (AID 1117341;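 active = compound raises GLP1 secretion from the human gut endocrine cells, with no numeric limit stated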; note: reference of the scale not given here); conditions: NCI-H716 cells, at 10 µM, stronger effect = higher value
# [6] = HCT116 colon cancer cell growth inhibition, primary screen, CellTiter-Glo luminescence, NPC library (AID 1117342;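 active = compounds that lower survival of HCT116 colon cancer cells in the luminescence readout, no numeric limit stated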); conditions: at 20 µM (top of the series)
# [7] = CellTiter-Glo luminescent readout of SW480 viability loss, NPC library primary (AID 1117343;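 active = compounds that lower viability of the colon cancer cells in the luminescence readout, with no numeric limit stated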); conditions: CellTiter-Glo luminescence; at 20 µM (top of the series)
# [8] = decreased DLD-1 cellular survival, CellTiter-Glo luminescent readout, NPC compound collection, primary HTS (AID 1117346;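 active = compounds that lower survival of DLD-1 colon cancer cells in the luminescence readout, no cutoff given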); conditions: DLD-1 viability, CellTiter-Glo luminescence; at 20 µM (top of the series)
Compound,nuclear beta-catenin stimulation ([1]; at 10 µM),"nuclear beta-catenin stimulation ([1]; stimulation, at 2 µM) [%]",insulin secretion stimulation [2],viability decrease [3],tube area decrease [4],GLP1 secretion stimulation [5],inhibition of viability [6],viability decrease (inhibition) [7],viability decrease (inhibition) [8]
CC(C)Cc1ccc(C(C)C(=O)OCc2ccccn2)cc1 (stereo unspecified),-0.2% (inactive),1.5,-0.3% (inactive),-24% (inactive),-19.1% (inactive),0.1% (inactive),22.8% (inactive),40.9% (inactive),19.1% (inactive)
CCOC(=O)C(C#N)=C(c1ccccc1)c1ccccc1,0.9% (inactive),1.8,6.6% (inactive),-0.55% (inactive),2.6% (inactive),-0.1% (inactive),26.4% (inactive),18.9% (inactive),15.2% (inactive)
Oc1cccc(O)c1O,5% (inactive),2.5,2.5% (inactive),68.9% (active),24.9% (inactive),-1% (inactive),45.7% (inactive),101% (active),17.2% (inactive)
COc1ccc2c(c1)c(CC(=O)OC/C=C(\C)CC/C=C(\C)CCC=C(C)C)c(C)n2C(=O)c1ccc(Cl)cc1,2.2% (inactive),3,2.1% (inactive),-16.7% (inactive),5.1% (inactive),-2.8% (inactive),4.5% (inactive),8.2% (inactive),-1.2% (inactive)
Cc1c(F)cc2c(=O)c(C(=O)O)cn3c2c1CCC3C (stereo unspecified),1.9% (inactive),1.5,-1.9% (inactive),-181% (inactive),-28% (inactive),1.5% (inactive),0.65% (inactive),-16.3% (inactive),-3% (inactive)
CN[C@@H]1[C@@H](O)[C@@H](O[C@@H]2[C@H](O)[C@H](O[C@H]3OC(CN)=CC[C@H]3N)[C@@H](N)C[C@H]2N)OCC1(C)O (stereo partly specified),3.9% (inactive),5.2,0.6% (inactive),-9.1% (inactive),0.1% (inactive),2.9% (inactive),-0.03% (inactive),-9.1% (inactive),-8.2% (inactive)
[O-][n+]1ccccc1SSc1cccc[n+]1[O-],78.1% (active),34,-0.2% (inactive),51% (active),103% (active),15.1% (inactive),51.9% (active),-68.5% (inactive),1.15% (inactive)
CCN(CC)CCOc1ccc(C(O)(Cc2ccc(Cl)cc2)c2ccc(C)cc2)cc1 (stereo unspecified),8.8% (inactive),1.9,0.1% (inactive),101% (active),107% (active),31.5% (active),102% (active),122% (active),101% (active)
Cc1cc(C)c(NC(=O)CN(CC(=O)O)CC(=O)O)c(C)c1Br,1.9% (inactive),0.6,0.25% (inactive),29.2% (inactive),-4.1% (inactive),-3.7% (inactive),13.3% (inactive),4.7% (inactive),-14.9% (inactive)
COc1cc2c(cc1OC)CN(C(=O)[C@H](C)N[C@@H](CCc1ccccc1)C(=O)O)[C@H](C(=O)O)C2,-0.2% (inactive),-2.5,0.4% (inactive),-9.2% (inactive),14.8% (inactive),-1.8% (inactive),7.6% (inactive),-3.9% (inactive),-16.7% (inactive)
C[C@@H]1CCC[C@H](C)N1CCCC(O)(c1ccccc1)c1ccccn1 (stereo partly specified),1% (inactive),0,2.6% (inactive),-50.8% (inactive),12.8% (inactive),1.3% (inactive),-3.7% (inactive),14.7% (inactive),-14.8% (inactive)
COc1ccc(/C=C/C(=O)c2ccc(OC)cc2OC)cc1,7.4% (inactive),-0.5,2.6% (inactive),77.7% (active),54.9% (active),-6.1% (inactive),58.1% (active),94.5% (active),81.6% (active)
CCN1CCCC1=O,-0.1% (inactive),2.9,2.6% (inactive),18.7% (inactive),-19.9% (inactive),4.1% (inactive),-2.03% (inactive),-20.4% (inactive),-9.9% (inactive)
CCCCOC(=O)CC(CC(=O)OCCCC)(OC(C)=O)C(=O)OCCCC,-0.3% (inactive),0.1,6.2% (inactive),30.4% (inactive),2.1% (inactive),0.1% (inactive),25.9% (inactive),62.1% (active),26.9% (inactive)
